# Measurements as given in PubChem BioAssay (EPA / NIEHS).
# The source made the active and inactive calls. The calls were made as follows: active = hit-call score of the fitted dose curve at least 0.9, where 1 is the maximum; inactive = score below 0.9.
# Read-out: Monokine induced gamma interferon (MIG), CXCL9 (gene 4283)
# Assay: BSK_CASM3C_MIG: BioMAP Diversity Plus: CASM3C Assay for Monokine induced gamma interferon (MIG) Biomarker Activity (AID 2283048);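 also: MIG protein level measured by ELISA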
# Details: primary human coronary artery smooth muscle cells; actives raise or lower the signal
Structure (SMILES),outcome,AC50
CCC(C)(CC)c1cc(NC(=O)c2c(OC)cccc2OC)on1,inactive,
Nn1cnnc1,inactive,
CCCCCCCCOC(=O)c1ccccc1C(=O)OCCCCCCCC,inactive,
Clc1ccc(Cl)cc1,inactive,
Cc1ccccc1O,inactive,
Cc1cc(-c2ccc(N)c(C)c2)ccc1N,inactive,
CC#Cc1cc(C)nc(Nc2ccccc2)n1,inactive,
CO/C=C(/C(=O)OC)c1ccccc1COc1cccc(C(F)(F)F)n1,inactive,
ClC1=C(Cl)[C@]2(Cl)[C@@H]3[C@@H](Cl)[C@H]4O[C@H]4[C@@H]3C1(Cl)C2(Cl)Cl,inactive,
C=CC(=O)NCNC(=O)C=C,inactive,
CCCCCCCCCc1ccc(O)cc1,,36.1 µM (active)
N#Cc1ccc(N(CC(N)=O)CC(F)(F)F)cc1C(F)(F)F,inactive,
CCC(C)(c1ccc(O)cc1)c1ccc(O)cc1,inactive,
O=C(N[C@H]1CN2CCC1CC2)c1cc2ccoc2cn1,inactive,
ClC1=C(Cl)[C@]2(Cl)[C@@H]3[C@@H]4C[C@@H]([C@H]5O[C@@H]45)[C@@H]3[C@@]1(Cl)C2(Cl)Cl,inactive,
O=C(NC(=O)c1cc(F)c(F)cc1Cl)Nc1cc(F)ccc1N1CCC(C(=O)O)CC1,inactive,
O=S(=O)(O)C(F)(F)C(F)(F)C(F)(F)C(F)(F)C(F)(F)C(F)(F)F,inactive,

Structure (SMILES),outcome,AC50
C1CC2OC2CC1C1CO1 (stereo not given),inactive,
ClC1=C(Cl)[C@]2(Cl)[C@@H]3[C@H]4C[C@H]([C@@H]5O[C@H]45)[C@@H]3[C@@]1(Cl)C2(Cl)Cl,inactive,
C[C@]12CCC(=O)C=C1CC[C@@H]1[C@@H]2CC[C@]2(C)C(=O)CC[C@@H]12,inactive,
CCC(C)c1cc([N+](=O)[O-])cc([N+](=O)[O-])c1O (stereo not given),inactive,
CCC(=O)O[C@H]1CC[C@H]2[C@@H]3CCC4=CC(=O)CC[C@]4(C)[C@H]3CC[C@]12C,inactive,
Clc1ccc(C(Cl)(Cl)Cl)cc1,inactive,
Oc1ccc(Cl)cc1Cl,inactive,
C[C@]12CCC(=O)C=C1CC[C@@H]1[C@@H]2CC[C@@]2(C)[C@H]1CC[C@]2(C)O,inactive,
CC(C)C(=O)OCC(C)(C)C(OC(=O)C(C)C)C(C)C (stereo not given),inactive,
O=NN(c1ccccc1)c1ccccc1,inactive,
Oc1ccc(C(c2ccc(O)cc2)(C(F)(F)F)C(F)(F)F)cc1,inactive,
CCCCCCOC(=O)c1ccccc1C(=O)OCCCCCC,inactive,
Sc1ccccc1,inactive,
Clc1ccc(C(c2ccccc2Cl)C(Cl)(Cl)Cl)cc1 (stereo not given),inactive,
c1cc2ccc3cccc4ccc(c1)c2c34,inactive,
CCCN(CCC)N=O,inactive,

# Read-out: serum amyloid A (SAA), SAA1 (gene 6288)
# Assay: BSK_CASM3C_SAA: BioMAP Diversity Plus: CASM3C Assay for serum amyloid A (SAA) Biomarker Activity (AID 2283049);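 also: SAA protein level quantified by ELISA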
# Details: primary human coronary artery smooth muscle cells; actives raise or lower the signal
Structure (SMILES),outcome,AC50
CCC(C)(CC)c1cc(NC(=O)c2c(OC)cccc2OC)on1,inactive,
Nn1cnnc1,inactive,
CCCCCCCCOC(=O)c1ccccc1C(=O)OCCCCCCCC,inactive,
Clc1ccc(Cl)cc1,inactive,
Cc1ccccc1O,inactive,
Cc1cc(-c2ccc(N)c(C)c2)ccc1N,inactive,
CC#Cc1cc(C)nc(Nc2ccccc2)n1,inactive,
CO/C=C(/C(=O)OC)c1ccccc1COc1cccc(C(F)(F)F)n1,inactive,
ClC1=C(Cl)[C@]2(Cl)[C@@H]3[C@@H](Cl)[C@H]4O[C@H]4[C@@H]3C1(Cl)C2(Cl)Cl,inactive,
C=CC(=O)NCNC(=O)C=C,inactive,
CCCCCCCCCc1ccc(O)cc1,,29.8 µM (active)
N#Cc1ccc(N(CC(N)=O)CC(F)(F)F)cc1C(F)(F)F,inactive,
CCC(C)(c1ccc(O)cc1)c1ccc(O)cc1,inactive,
O=C(N[C@H]1CN2CCC1CC2)c1cc2ccoc2cn1,inactive,
ClC1=C(Cl)[C@]2(Cl)[C@@H]3[C@@H]4C[C@@H]([C@H]5O[C@@H]45)[C@@H]3[C@@]1(Cl)C2(Cl)Cl,,0.468 µM (active)
O=C(NC(=O)c1cc(F)c(F)cc1Cl)Nc1cc(F)ccc1N1CCC(C(=O)O)CC1,inactive,

Structure (SMILES),outcome,AC50
O=S(=O)(O)C(F)(F)C(F)(F)C(F)(F)C(F)(F)C(F)(F)C(F)(F)F,inactive,
C1CC2OC2CC1C1CO1 (stereo not given),inactive,
ClC1=C(Cl)[C@]2(Cl)[C@@H]3[C@H]4C[C@H]([C@@H]5O[C@H]45)[C@@H]3[C@@]1(Cl)C2(Cl)Cl,inactive,
C[C@]12CCC(=O)C=C1CC[C@@H]1[C@@H]2CC[C@]2(C)C(=O)CC[C@@H]12,inactive,
CCC(C)c1cc([N+](=O)[O-])cc([N+](=O)[O-])c1O (stereo not given),inactive,
CCC(=O)O[C@H]1CC[C@H]2[C@@H]3CCC4=CC(=O)CC[C@]4(C)[C@H]3CC[C@]12C,inactive,
Clc1ccc(C(Cl)(Cl)Cl)cc1,inactive,
Oc1ccc(Cl)cc1Cl,inactive,
C[C@]12CCC(=O)C=C1CC[C@@H]1[C@@H]2CC[C@@]2(C)[C@H]1CC[C@]2(C)O,inactive,
CC(C)C(=O)OCC(C)(C)C(OC(=O)C(C)C)C(C)C (stereo not given),inactive,
O=NN(c1ccccc1)c1ccccc1,inactive,
Oc1ccc(C(c2ccc(O)cc2)(C(F)(F)F)C(F)(F)F)cc1,,37.6 µM (active)
CCCCCCOC(=O)c1ccccc1C(=O)OCCCCCC,inactive,
Sc1ccccc1,inactive,
c1cc2ccc3cccc4ccc(c1)c2c34,inactive,
CCCN(CCC)N=O,inactive,
